# According to PubChem BioAssay (EPA / NIEHS):
# Several values for one entry are separate records, joined by “and”; a condition that tells them apart may be missing. Equal values may be shown once. Results filed as inconclusive are left out. Activity calls are given as the source filed them. How the source made its calls: active means hit-call score of the fitted dose curve at least 0.9, where 1 is the maximum; inconclusive means response in the unintended direction; inactive means score below 0.9.
# Molecular target: Cellular tumor antigen p53 (Homo sapiens) (UniProt P04637)
# Test: TOX21_p53_BLA_p5_ratio: Tox21 HCT-116 p53 Agonism Beta-lactamase Assay, Ratio, Phase 5 (AID 2283599)
# Source text: TOX21_p53_BLA_p5 is a cell-based, single-readout assay that uses HCT116, a human intestinal cell line, […] in a 1536-well plate.TOX21_p53_BLA_p5_ratio is an assay readout measuring reporter gene via receptor activity and designed using inducible reporter (beta lactamase induction) detected with GAL4 b-lactamase reporter gene. The signal is derived from the ratio of cleaved (ch2) to uncleaved (ch1) reporter gene substrate used as the measure of target activity.Data from the assay component TOX21_p53_BLA_p5_ratio was analyzed into 1 assay endpoint. This assay endpoint, TOX21_p53_BLA_p5_ratio, was analyzed in the positive analysis fitting direction relative to DMSO as the negative control and baseline of activity. Using a type of inducible reporter, gain-of-signal activity can be used to understand changes in the reporter gene as they relate to the gene TP53. Furthermore, this assay endpoint can be referred to as a primary readout, because this assay has produced multiple assay endpoints and this ratio serves a reporter gene function to understand target activity. To generalize the intended target to other relatable targets, this assay endpoint is annotated to the DNA binding intended target family, where the subfamily is tumor suppressor.
# Thawing Method: Place 14 mL of pre-warmed thaw medium into a 15 mL of conical tub. Remove the vial of cells to be thawed from liquid nitrogen and thaw rapidly by placing at 37C in a water bath with gentle agitation for 1-2 minutes. Decontaminate the vial by wiping with 70% ethanol before opening in a biological safety cabinet. Transfer the vial contents drop-wise into 14 mL of thaw medium in a sterile 15-mL conical tub. Centrifuge cells at 900 rpm for 4 minutes and resuspend in thaw medium. Transfer contents to the T75 tissue culture flask containing Thaw Medium and place flask in a humidified 37C/5% CO2 incubator. Switch to growth medium at first passage.Propagation Method: Aspirate medium, rinse once in DPBS, add 0.25% Trypsin/EDTA and swirl to coat the cell evenly. Add an equal volume of Growth Medium to inactivate Trypsin after 2-3 minutes incubation at 37C. Centrifuge cells at 900 rpm for 4 minutes and resuspend in growth medium. Cell should be passage or fed at least twice a week.Assay Protocol: Harvest cells from culture in growth medium and resuspend in assay medium. 2.2 Dispense 4000 cells/5 uL/well into 1536-well black/clear bottom plates using a Multidrop dispenser. After the cells were incubated at 37C for 5 hours, 23 nL of compounds dissolved in DMSO were transferred to the assay plate by a PinTool resulting in a 217-fold dilution. Incubate the plates for 16 hours at 37C, 5% CO2. Add 1 uL of 6X LiveBLAzer FRET B/G (CCF4-AM) Substrate Mixture to each well using a BioRAPTR dispenser and incubate the plates at room temperature for 2 hours. Measure fluorescence intensity at 460 and 530 nm emission and 405 nm excitation by an Envision detector. Data is expressed as the ratio of 460nm/530nm emissions. Add 4 uL of Cell-titer Glo to each well using BioRAPTR and incubate the plates at room temperature for 2 hours. Measure fluorescence intensity by a VewLux plate reader.
# Chain of Cellular tumor antigen p53 (Homo sapiens) (P04637 whole entry, looked up): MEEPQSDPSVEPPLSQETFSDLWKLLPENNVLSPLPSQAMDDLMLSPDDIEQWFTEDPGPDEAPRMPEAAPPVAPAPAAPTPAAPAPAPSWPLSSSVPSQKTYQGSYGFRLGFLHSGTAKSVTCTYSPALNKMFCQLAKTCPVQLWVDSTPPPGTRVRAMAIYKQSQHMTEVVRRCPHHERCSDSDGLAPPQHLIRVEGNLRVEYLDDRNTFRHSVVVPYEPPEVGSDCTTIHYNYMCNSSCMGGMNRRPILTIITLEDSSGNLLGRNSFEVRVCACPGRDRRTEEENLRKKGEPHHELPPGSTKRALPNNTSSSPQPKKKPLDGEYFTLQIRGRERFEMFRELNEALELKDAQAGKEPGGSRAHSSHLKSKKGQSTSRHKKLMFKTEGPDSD
Structure (SMILES),outcome,AC50
CN(C)Cc1ccccc1O,inactive,–
CC(Cc1ccc(O)c(O)c1)C(C)Cc1ccc(O)c(O)c1 (stereo not drawn),–,81.3 µM (active)
Nc1ccc([N+](=O)[O-])cc1O,inactive,–
CC/C=C\CCOC(=O)c1ccccc1,inactive,–
Nc1ccc(S(=O)(=O)Nc2nccs2)cc1,inactive,–
CCC(=O)OCCc1ccccc1,inactive,–
CCCCOc1ccc(N)cc1,inactive,–
O=S(=O)(O)c1ccc2ccccc2c1,inactive,–
OC[C@@H](O)[C@@H](O)[C@H](O)[C@@H](O)CO,inactive,–
COC(=O)C1CCC(C(=O)OC)CC1 (stereo not drawn),inactive,–
CCc1ccc(C(c2ccc(CC)cc2)C(Cl)Cl)cc1,inactive,–
CCCCCCOC(=O)c1ccccc1O,inactive,–
C1COCCN1,inactive,–
O=C(OCCOCCOCCOC(=O)c1ccccc1)c1ccccc1,–,82.1 µM (active)
Cc1ccc(S(=O)(=O)NCl)cc1,inactive,–
FC(F)(F)C(F)(F)C(F)(F)C(F)(F)CCI,inactive,–
CCCCCC=O,inactive,–
CCCCNc1ccccc1,inactive,–
CCCCCCCCCCCCCCCC[N+](C)(C)Cc1ccccc1,–,75.8 µM (active) and 38.4 µM (active)
c1ccc(B(c2ccccc2)c2ccccc2)cc1,inactive,–
Oc1ccc(Nc2ccccc2)cc1,inactive,–
C(=C(c1ccccc1)c1ccccc1)c1ccccc1,inactive,–
CC/C=C\CCOC(C)=O,inactive,–
Cc1cc(C)cc(O)c1,inactive,–
CCN(CC)c1ccc2c(C)cc(=O)oc2c1,–,38.6 µM (active) and 31.6 µM (active)
C#C[C@]1(O)CC[C@H]2[C@@H]3CCc4cc(OC)ccc4[C@H]3CC[C@@]21C,inactive,–
CNC(=S)NC,inactive,–
CCCCCCOC(=O)c1ccccc1,inactive,–
